Source: PubChem
Sampled rows, rich in hits. Any-hit rate of the full collection: about 1.7%.
HTR5A ag ctr: counter-screen for OPRM1-OPRD1 agonists: human HTR5A agonism. AID 504692. P47898. activation, % at 9.3 µM. 340,000 tested, 0.61% active. HTR5A agonist assay, luminescence, cell-based; in the data active = activation mostly above about 9.5%, no sharp cut-off; inactive = mostly below about 7.6%
beta cell repl: MIN6 beta-cell proliferation induction; proliferation, % at 10 µM; 330,000 tested, 0.29% active; AID 2380; MIN6 cells proliferation, ATPlite luminescence, 48 h; cells starved in 0.2% serum; 100% = growth in 10% serum;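 active = compounds whose signal lies at least 3.5 SD above the mean of all wells on their plate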
MOR-DOR ag-1: agonists of human mu-delta opioid receptor heterodimerization. P35372+P41143. cells, OPRM1-OPRD1 heterodimerization, luminescence. activation, % at 9.3 µM. 340,000 tested, 0.3% active. AID 504326
Target sequence (P35372 whole entry, looked up): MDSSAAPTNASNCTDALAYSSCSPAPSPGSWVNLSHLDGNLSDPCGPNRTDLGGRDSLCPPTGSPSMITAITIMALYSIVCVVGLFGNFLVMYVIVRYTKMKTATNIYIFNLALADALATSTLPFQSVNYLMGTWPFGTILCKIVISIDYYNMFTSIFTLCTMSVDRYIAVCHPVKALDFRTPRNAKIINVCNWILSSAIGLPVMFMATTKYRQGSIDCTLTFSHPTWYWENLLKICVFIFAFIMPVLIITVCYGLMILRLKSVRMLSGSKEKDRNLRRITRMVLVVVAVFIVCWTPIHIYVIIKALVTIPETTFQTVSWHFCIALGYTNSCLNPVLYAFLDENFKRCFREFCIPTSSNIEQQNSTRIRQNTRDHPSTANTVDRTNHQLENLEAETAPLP
Target sequence (P41143 whole entry, looked up): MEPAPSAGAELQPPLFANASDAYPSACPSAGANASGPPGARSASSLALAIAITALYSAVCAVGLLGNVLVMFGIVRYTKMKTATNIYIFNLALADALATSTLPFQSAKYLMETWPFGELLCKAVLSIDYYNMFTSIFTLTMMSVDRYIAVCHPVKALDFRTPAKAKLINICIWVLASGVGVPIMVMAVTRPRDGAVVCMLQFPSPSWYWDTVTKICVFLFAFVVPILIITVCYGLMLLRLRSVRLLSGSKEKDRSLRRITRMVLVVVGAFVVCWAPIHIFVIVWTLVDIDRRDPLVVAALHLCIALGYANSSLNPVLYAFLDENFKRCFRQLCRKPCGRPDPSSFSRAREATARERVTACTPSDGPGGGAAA
OPRM1-OPRD1 inv: inverse agonists of human mu-delta opioid receptor heterodimerization. P35372+P41143. AID 504357. 340,000 tested, 0.21% active. inhibition, % at 9.3 µM. cell-based MOR-DOR heterodimer luminescence, inverse agonism; in the data active = inhibition above about 22%, passing the limit was not always enough
V-ATPase pH: alters yeast V-ATPase proton transport | 350,000 tested, 0.37% active | S. cerevisiae, pHLuorin cytosolic pH fluorescence | response, % at 10 µM | AID 504577; in the data active = response mostly above about 7.3%, no sharp cut-off; inactive = mostly below about 5.4%; note: actives read high
HTR5A inv ctr: inverse agonist of human HTR5A in OPRM1-OPRD1 counter-screen; P47898; HTR5A cell line, luminescence, inverse agonism; inhibition, % at 9.3 µM; 340,000 tested, 0.083% active; in the data active = inhibition mostly above about 23%, no sharp cut-off; inactive = mostly below about 18%
MOR-DOR ag-2: counter-screen for HTR5A agonists: OPRM1-OPRD1 heterodimerization agonism | shares compounds with HTR5A ag ctr | U2OS counter-screen cells, complementation luminescence, 3 h | activation, % at 9.3 µM | 800 tested, 13% active
HTR5A ag conf: HTR5A (human) agonism, confirmation; shares compounds with HTR5A ag ctr; HTR5A agonist cell assay, luminescence; activation, % at 9.3 µM; 800 tested, 17% active; in the data active = activation above about 17%
Each line names hits and unclear results; the compound was inactive in the other large screens (follow-up assays come after a bar, where shown); ! = repeats disagree. Cut-off read from the data, not from the text of the source, unless noted: active = activation above about 18%; inactive = the rest.

Cc1cccc(S(=O)(=O)NC2CCCCCCC2)c1	none
CC(C)(C)OC(=O)N[C@@H](C(=O)OC(C)(C)C)c1ccccc1	HTR5A ag ctr 25 | MOR-DOR ag-2 inactive | HTR5A ag conf inactive
COc1cc(OC)cc(C(=O)Nc2ccc(Nc3ccccc3)cc2)c1	none
c1ccc(Cc2nnc(-c3ccccc3)o2)cc1	HTR5A ag ctr 16 | MOR-DOR ag-2 inactive | HTR5A ag conf inactive
CCn1nc(C)c(/C=N/NC(=O)c2ccoc2C)c1C	HTR5A ag ctr 18 | MOR-DOR ag-2 inactive | HTR5A ag conf inactive
COc1ccc(CC(=O)Nc2nc3ccccc3[nH]2)cc1	none
COc1ccccc1CNC(=O)COC(=O)CSc1ccc(C)c(C)c1	none
COc1ccc2c(c1)Cc1sc(NC(C)=O)nc1-2	HTR5A ag ctr 15 | MOR-DOR ag-2 inactive | HTR5A ag conf inactive
COc1ccc(/C=N/NC(=O)c2ccn[nH]2)cc1COc1ccc(Cl)cc1Cl	HTR5A ag ctr 26 | MOR-DOR ag-2 inactive | HTR5A ag conf inactive
CCC(=O)NC(=S)Nc1ccc(N2CCN(C(=O)c3ccc(Cl)cc3)CC2)cc1	none
COc1cccc(CNC(=O)COC(=O)CNC(=O)c2ccc(-c3ccccc3)cc2)c1	HTR5A ag ctr 15 | MOR-DOR ag-2 inactive | HTR5A ag conf inactive
CC(C)N=c1scc(-c2cccs2)n1/N=C/c1ccc(O)c(O)c1O	HTR5A ag ctr 14 | MOR-DOR ag-2 20 | HTR5A ag conf inactive
CC1(C)Cc2c(C#N)c(SCCC#N)nc(N3CCOCC3)c2CS1	HTR5A ag ctr 15 | MOR-DOR ag-2 inactive | HTR5A ag conf inactive
COc1cc(/C=C/C(=O)O)cc(OC)c1OC	HTR5A ag ctr 39 | MOR-DOR ag-2 inactive | HTR5A ag conf inactive
Cc1cccc(Nc2nc(N)nc(CCl)n2)c1	HTR5A ag ctr 20 | MOR-DOR ag-2 21 | HTR5A ag conf 31
O=C(CN1CCN(Cc2ccc(F)cc2Cl)C1=O)NCCc1ccccc1	HTR5A ag ctr 16 | MOR-DOR ag-2 inactive | HTR5A ag conf inactive
CC1CCCCN1Cc1c(C#N)c2ccccc2n1C (stereo not drawn)	HTR5A ag ctr 21 | MOR-DOR ag-2 inactive | HTR5A ag conf inactive
Cc1cccc2c(=O)n3c(cc12)-c1[nH]c2ccccc2c1CC3	HTR5A ag ctr 15 (no result: beta cell repl) | MOR-DOR ag-2 inactive | HTR5A ag conf inactive
COc1cccc(CNC(=O)C2CCN(S(=O)(=O)c3ccccc3)CC2)c1	none
COc1ccc(NC(=O)C(=O)NCCO)cc1Cl	HTR5A ag ctr 15 | MOR-DOR ag-2 inactive | HTR5A ag conf inactive
COC(=O)[C@]1(C)N[C@H](CN(C)C(=O)Nc2ccc(C(F)(F)F)cc2)[C@@H]2C(=O)N(C)C(=O)[C@@H]21	none
O=C1Nc2ccccc2C1(O)Cc1ccncc1 (stereo not drawn)	none
COc1ccc(NC(=O)Cc2nc3ccccc3[nH]2)cc1	HTR5A ag ctr 28 | MOR-DOR ag-2 inactive | HTR5A ag conf 19
COc1ccc(CNC(=O)C2CCN(S(=O)(=O)c3ccccc3)CC2)cc1	HTR5A ag ctr 21 | MOR-DOR ag-2 inactive | HTR5A ag conf inactive
CCCCCCCCCn1c2c(c(=N)c3c1CCC3)CCC2	HTR5A ag ctr 25 | MOR-DOR ag-2 inactive | HTR5A ag conf inactive
CC(C(=O)Nc1cccc([N+](=O)[O-])c1)N1C(=O)NC2(CCCC2)C1=O (stereo not drawn)	none
COc1ccc(CNC(=S)NNC(=O)c2cc3ccccc3o2)cc1	none
O=C(Nc1ccccc1C(=O)O)c1ccc2ccccc2n1	HTR5A ag ctr 26 | MOR-DOR ag-2 52 | HTR5A ag conf inactive
COC(=O)CN1CC(=O)N(c2ccccc2)C1=S	none
CCCCOc1ccc(OCCNC(=O)C2CCCN2C(=O)Nc2ccccc2)cc1 (stereo not drawn)	HTR5A ag ctr 17 | MOR-DOR ag-2 inactive | HTR5A ag conf inactive
COc1cccc(-c2ncc3ccccc3c2COC(=O)N2CCCCC2)c1	none
O=C1c2cc([N+](=O)[O-])ccc2-c2cc(Br)c(N=C(NO)C(F)(F)F)cc21	HTR5A ag ctr 21 (no result: beta cell repl) | MOR-DOR ag-2 19 | HTR5A ag conf inactive
COc1ccc(C(C)=O)cc1CS(=O)(=O)CC(=O)NCCc1c[nH]c2ccccc12	HTR5A ag ctr 18 | MOR-DOR ag-2 inactive | HTR5A ag conf inactive
C=CCNC(=O)c1onc(CSc2ccc(F)cc2)c1C(=O)NCC=C	HTR5A ag ctr 22 | MOR-DOR ag-2 inactive | HTR5A ag conf inactive
CCCN1C[C@H](CSC)C[C@@H]2c3cccc4[nH]cc(c34)C[C@H]21	HTR5A ag ctr 90 | MOR-DOR ag-2 38 | HTR5A ag conf inactive
Cc1ccc(C)c(S(=O)(=O)N2CCN(CC(=O)NC(=O)NCc3ccco3)CC2)c1	none
O=C(NCC(c1ccco1)N1CCCC1)c1ccc(-n2cccn2)cc1 (stereo not drawn)	none
COC(=O)CCC(=O)OC1(C)C(=O)C2=CN(CCc3c[nH]c4ccccc34)C(c3ccc(OC)cc3)=CC2=C(Br)C1=O (stereo not drawn)	HTR5A ag ctr 38 | MOR-DOR ag-2 86 | HTR5A ag conf inactive
COc1ccc(NC(=O)C2CCCN(CCCc3ccccc3)C2)cc1OCC(C)C (stereo not drawn)	HTR5A ag ctr 16 | MOR-DOR ag-2 inactive | HTR5A ag conf inactive
CSc1cccc(NC(=O)CCS(=O)(=O)c2cccc3nonc23)c1	none
CC(NC(=O)Cc1ccc(Br)cc1)c1ccccc1 (stereo not drawn)	none
CS(=O)(=O)N1CCC(C(=O)NCc2ccc(Cl)cc2Cl)CC1	none
COc1ccc(NC(=O)c2nnn(CC(=O)Nc3ccccc3OC)c2N)c(OC)c1	none
Cc1cc(O)c(C(C)C)cc1C1(c2cc(C(C)C)c(O)cc2C)OC(=O)c2ccccc21	HTR5A ag ctr 20 | MOR-DOR ag-2 inactive | HTR5A ag conf inactive
NC(=O)C1CCN(Cc2nc(-c3ccccc3)no2)CC1	HTR5A ag ctr 17 | MOR-DOR ag-2 inactive | HTR5A ag conf inactive
CN(Cc1ccc(F)cc1)C(=O)CNC(=O)c1ccc2c(c1)OCO2	none
Cc1ccccc1-c1cccc([C@@H]2C[C@H]3[C@H](CON3C)CN2S(=O)(=O)c2ccccc2C)c1	none (no result: beta cell repl)
Cc1cccc(NC(=O)N2CCC(NC(=O)C3CCCCC3)CC2)c1	HTR5A ag ctr 17 | MOR-DOR ag-2 inactive | HTR5A ag conf inactive
CCn1nc(C)c(/C=N/NC(=O)c2nc3nc(C)cc(C)n3n2)c1C	HTR5A ag ctr 16 | MOR-DOR ag-2 inactive | HTR5A ag conf inactive
COc1cc(OC)cc(C(=O)Nc2nnc(NC(=S)Nc3ccccc3)s2)c1	HTR5A ag ctr 15 | MOR-DOR ag-2 inactive | HTR5A ag conf inactive
